Screening data deposited in PubChem by National Center for Advancing Translational Sciences (NCATS).
Rows were chosen to be rich in hits. Some 17% of all compounds tested hit in one or more screens of this group.
TDP1 inh = blocks human tyrosyl-DNA phosphodiesterase 1; Q9NUW8; recombinant TDP1, AlphaScreen DNA substrate cleavage; Potency, µM (series often up to 130 µM), for inactives: at the highest dose activity change, negative = inhibition, most hits filed as inhibitors; 0.28% of 350,000 active; AID 485290; note: % is set by controls: 0 for no effect and ±100 for the full control effect; nearly all actives have a fitted effect of over 40% in size
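E. coli-derived human Tdp1, 1 nM final. Cpd preinc 15 min RT; substrate 15 nM final, 5 min RT; AS bead mix 10 ug/ml final, 10 min RT. Signal loss = tyrosine-FITC cleavage. No-enzyme wells = max signal.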
DT40 TDP1 CPT = DT40-hTDP1 cell growth loss with CPT | Potency, µM (top dose mostly 46.2 µM), for the others: at the highest dose activity change, negative = growth inhibition, most hits filed as inhibitors | chicken DT40 Tdp1-/-;hTDP1 cells + 20 nM CPT, ATP luminescence, 48 h | 12% of 420,000 active; note: % is set by controls: 0 for no effect and ±100 for the full control effect; nearly all actives have a fitted effect of over 55% in size
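Chicken DT40 Tdp1-/- cells complemented with human TDP1, 400 cells/well, exposed to compounds plus 20 nM camptothecin for at least 48 h at 37 C; viability read as ATP content by CellTiter-Glo luminescence.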
DT40 TDP1 no CPT = qHTS for Inhibitors of human tyrosyl-DNA phosphodiesterase 1 (TDP1): qHTS in cells in absence of CPT | Potency, µM (titrated, usually from 46.2 µM), without a hit: at the highest dose activity change, negative = growth inhibition, hits mostly inhibitors | 15% of 420,000 active | DT40 Tdp1-/- hTDP1 cells, no CPT, ATP luminescence, 48 h; note: % is set by controls: 0 for no effect and ±100 for the full control effect; nearly all actives have a fitted effect of over 55% in size
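Luminescent ATP content (CellTiter-Glo) served as the growth readout. Knockout chicken DT40 cells expressing human TDP1 were exposed to compounds without camptothecin for a minimum 48 hr at 37 °C.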
ClpP mod = qHTS Assay for Activators of ClpP; purified B. subtilis ClpP, FRET peptide cleavage, 20 min; Potency, µM (doses to about 57.5 µM), inactives show at the highest dose activity change, negative = active; 1.9% of 340,000 active; active = well fitted falling curve with a large enough effect; inconclusive = small, poorly fitted or top-dose-only effect; inactive = no such curve, though single readings can be large or run the other way; note: the source files actives as falling curves though it sought activators and does not explain the sign; nearly all actives have a fitted effect of over 65% in size
Target sequence (P80244 whole entry, looked up): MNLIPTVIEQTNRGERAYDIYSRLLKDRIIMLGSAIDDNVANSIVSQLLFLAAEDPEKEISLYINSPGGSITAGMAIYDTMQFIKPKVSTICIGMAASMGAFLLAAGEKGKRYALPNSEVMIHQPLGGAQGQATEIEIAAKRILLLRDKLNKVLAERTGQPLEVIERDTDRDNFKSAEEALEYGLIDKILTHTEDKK
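FRET quenching reversal measured ClpP activation: 10 microg/mL B. subtilis ClpP at pH 8 with the FRET-FV decapeptide, read at 430 nm after 320 nm excitation. The 20-min minus 0-min signal was scaled between DMSO/no-enzyme wells and ADEP (5.8 microM final).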
* hit, by the source's call; ? = inconclusive; / = not tested or not shown; ! = repeats disagree; [ ] = dose if it differs, or a comment. Unless noted, calls come from the whole dose curve; as a rule, active = well fitted curve in the direction sought with a large enough effect; inconclusive = small, poorly fitted or top-dose-only effect, or another doubt; inactive = no such curve, though single readings can be large; an effect the other way counts as inactive or inconclusive. Potency is the fitted concentration of half-maximal effect.

SMILES	TDP1 inh	DT40 TDP1 CPT	DT40 TDP1 no CPT	ClpP mod
CCn1c(O)c(C2=c3ccccc3=NC2=O)c2cc(Br)ccc21	-2%	6.5µM*	12µM*	/
COc1ccc(-n2c(=O)c(C)nc3cnc(N4CCNCC4)nc32)cc1	/	1%	-5%	/
CCCn1c2ccccc2c2nnc(SCCN3CCOCC3)nc21	5%	?	?	/
Cc1ccc2cc(CN(c3ccccc3)S(=O)(=O)c3ccccc3)c(=O)[nH]c2c1	/	-25%	?	/
O=C(N/N=C/c1sc(N2CCOCC2)nc1-c1ccccc1)c1ccccc1F	3%	?	?	/
COc1ccc(-c2nc(C)ncc2N=Nc2ccccc2)cc1	14%	?	-44%	?
CC(=O)N1CCc2cc(Br)cc(S(=O)(=O)NCCc3cccc(C)c3)c21	2%	?	?	2%
O=C(COC(=O)Cn1cc(C(F)(F)F)ccc1=O)Nc1ccccc1	1%	-20%	-2%	2%
COc1ccccc1OCCCn1c(C2CC(=O)N(c3ccc(F)cc3)C2)nc2ccccc21 (stereo not given)	8%	?	8.2µM*	-1%
Cc1ccc(CN2CCC(C(=O)Nc3ccc(Oc4cccnc4)cc3)CC2)cc1	5%	18µM*	16µM*	1%
CCCCC/C=C\C/C=C\CCCCCCCC(=O)NC(C)c1ccccc1 (stereo not given)	/	-15%	3%	/
CC(C)(C)C(=O)Nc1ccc(C(=O)NCc2cccnc2)cc1	2%	6%	-5%	0%
O=C(NC(=S)Nc1cccc(S(=O)(=O)NC2=NCCC2)c1)c1cc(-c2ccco2)nc2ccccc12	0%	4.6µM*	3.7µM*	/
O=C(O)CSc1cc(NS(=O)(=O)c2ccc(Br)cc2)c2ccccc2c1O	/	2.9µM*	5.2µM*	51%
CCOc1ccc2ccccc2c1C(=O)N1CCN(c2ccccc2)CC1	1%	?	16µM*	-2%
O=C(CC1C[C@H](C(=O)N2CCOCC2)[C@@]2(CCC3CCCC3)c3[nH]c4ccccc4c3CCN2C1=O)NCc1cccc(C(F)(F)F)c1 (stereo not given in full)	/	23µM*	?	-2%
O=C(Cn1cncn1)NCC1Cc2cc(-c3ccsc3)cc(Cl)c2O1 (stereo not given)	/	5%[9.04 µM]	-15%	/
CCOC(=O)N1CCN(c2ccnc3cc(Cl)ccc23)CC1	10%	?	15µM*	/
Nc1c(C(=O)Nc2ccc(Cl)c(C(F)(F)F)c2)sc2nc(-c3ccncc3)ccc12	-2%	?	10µM*	-2%
CC(C)c1nc2ccc(C(=O)NCc3ccc(F)cc3)cc2o1	3%	-26%	?	3%
CCCn1c2ccc(F)cc2c2nnc(SCCN3CCOCC3)nc21	/	18µM*	?	0%
Cc1cc(C(C)C)n2c(nc3ccccc32)c1C#N	5%	/	/	/
O=C(Nc1ccc(C(F)(F)F)cc1)C1CCN(S(=O)(=O)c2ccc(N3CCCC3=O)cc2)CC1	0%	2.6µM*	?	0%
COc1ccc(/C=C\C(=O)NC2CC(=O)N(c3ccc(F)cc3)C2)cc1OC (stereo not given)	-3%	-15%	-18%	?
C/C=C/c1ccc(OCCOc2cccc3cccnc23)c(OC)c1	-1%	?	?	-4%
SMILES	TDP1 inh	DT40 TDP1 CPT	DT40 TDP1 no CPT	ClpP mod
CCOc1ccc(NC(=O)COC(=O)C23CC4CC(CC(C4)C2)C3)c([N+](=O)[O-])c1	8%	18µM*	?	-5%
O=C(COc1ccccc1[N+](=O)[O-])N/N=C/C=C/c1ccco1	2%	-25%	?	1%
COc1ccc(C(=O)CC2(O)C(=O)N(Cc3cccc(C(F)(F)F)c3)c3ccccc32)cc1 (stereo not given)	2%	/	/	1%
O=C(CN1CCN(c2ccccn2)CC1)N(c1ccccc1)c1ccc2ccccc2c1	4%	16µM*	18µM*	-6%
CCC(C)[C@H]1CN=C(N)N1CCc1cc(C(F)(F)F)cc(C(F)(F)F)c1 (stereo not given in full)	-1%	3.3µM*	4.6µM*	2%
Cc1ccc(Cl)cc1N1CCN(C(=O)C2CCN(S(=O)(=O)c3cccc4nonc34)CC2)CC1	-1%	12µM*	7.3µM*	-2%
COc1ccc(OCCN2CCC(C(=O)NC(c3ccc(Cl)cc3)c3cnccn3)CC2)cc1 (stereo not given)	/	?	?	-2%
CCN1CCN(c2ncc3c(n2)CC(c2ccc(OC)c(OC)c2)CC3=O)CC1 (stereo not given)	3%	23µM*	15µM*	1%
CCn1c(SCC(=O)NCc2ccc3c(c2)OCO3)nnc1-c1cccs1	0%	-5%	-36%	-4%
O=C(COc1ccc(F)c(Cl)c1)Nc1ccc(N2CCOCC2)cc1	3%	16µM*	?	/
CC1(Cc2ccccc2Cl)C(=O)Nc2c(Cl)ccc(Cl)c21 (stereo not given)	/	?	?	0%
COc1ccc(-c2ccccc2)cc1NC(=O)c1cccs1	/	1%	?	0%
CCCC12CN3CC(C)(CN(C1)C3c1ccc(CC)cc1)C2=O (stereo not given)	2%	?	4.6µM*	1%
N=C(N)c1ccc(/C=C/c2ccc(C(=N)N)cc2O)cc1	6%	13µM*!	?	-1%
CNc1cncc(-c2cc(C)c(O)c(C)c2)n1	/	4.1µM*	6.5µM*	4%
COc1ccc(S(=O)(=O)N2CCC(C(=O)NCc3cccnc3)CC2)cc1OC	4.5µM*	10%	-8%	/
COC(=O)N1CCc2c(sc(NC(=O)C3=COCCO3)c2C#N)C1	-1%	1.3µM*	0.92µM*	1%
CCCCn1c(=O)nc2n(-c3ccccc3)c3ccccc3cc-2c1=O	0%	?	?	25µM*
CC1CCCCN1S(=O)(=O)c1ccc(C(=O)Nc2ccccc2-c2nc3ccccc3[nH]2)cc1 (stereo not given)	3%	21µM*	15µM*	13µM*
CSc1ccccc1OCc1cc(C(=O)N(C)CCn2nc(C)cc2C)no1	3%	15µM*	21µM*	-2%
C(#CCN1CCCC1)CC(c1ccccc1)c1ccccc1	9%	?	16µM*	/
COc1ccc(NS(=O)(=O)c2ccc(O)c([N+](=O)[O-])c2)cc1S(=O)(=O)N1CCCCC1	-9%	7%	1%	/
COc1cc(N(C)C)c(OC)cc1C=O	/	16µM*	11µM*	-8%
Cn1ccs/c1=N\C(=O)Nc1cccc(C(F)(F)F)c1	/	-5%	13%	-1%
COc1ccccc1N=Nc1nc(-c2ccccc2)c(-c2ccccc2)[nH]1	11%	18µM*	16µM*	1%
